Most compounds without a hit are left out; they make up all but 4.1% or so of the library.
DAX1 inh-1 – NR0B1 (DAX1) inhibition; P51843; HEK293 Gal4-DAX1 luciferase reporter, luminescence; inhibition, % at 6.75 µM; 340,000 tested, 0.99% active;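 active = inhibition above the mean over all tested compounds plus 3 SD, cut at about 4.2% in these data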;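 note: inhibition shows as a rise in luminescence from relieved DAX1 repression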
Target sequence (P51843 207-470 limits assumed): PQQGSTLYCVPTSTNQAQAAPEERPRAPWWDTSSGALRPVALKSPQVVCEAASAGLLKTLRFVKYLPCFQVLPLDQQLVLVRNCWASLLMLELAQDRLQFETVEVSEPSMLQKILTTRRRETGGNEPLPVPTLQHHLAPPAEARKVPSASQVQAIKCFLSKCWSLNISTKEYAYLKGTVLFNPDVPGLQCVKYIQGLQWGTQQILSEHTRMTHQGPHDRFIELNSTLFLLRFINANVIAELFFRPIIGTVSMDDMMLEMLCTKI
hcDAF-12 act – activators of H. contortus DAF-12 nuclear receptor; 370,000 tested, 1.4% active; HEK293 hcDAF-12 lit1-tk-luc reporter, luminescence; 0% DMSO, 100% Δ7-dafachronic acid; activation, % at 6.8 µM; AID 652067;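 active = activation above the mean of all tested compounds plus 3 SD, cut at about 5.5% in these data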
ssDAF12 agonist – activators of S. stercoralis DAF-12 nuclear receptor. activation, % at 6.8 µM. HEK293 ssDAF-12/GRIP1 lit1-tk-luc reporter, luminescence; % of 3 µM dafachronic acid response. 370,000 tested, 1% active;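 active = activation above the mean over all tested compounds plus 3 SD, cut at about 0.9% in these data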
hgDAF12 agonist – hgDAF-12 agonism, primary luciferase screen. 370,000 tested, 1.8% active. AID 687014. activation, % at 6.8 µM. HEK293 GAL4-hgDAF12 UAS-luciferase reporter, agonist luminescence; normalized to butyrate control;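 active = activation above a cutoff set at the mean of all screened compounds plus 3 SD, cut at about 10% in these data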
DAX1 inh-2 – inhibitors of DAX1 repression of SF-1 activated StAR promoter | HEK293T StAR-luciferase reporter, SF-1/DAX-1 repression relief | inhibition, % at 6.8 µM | 370,000 tested, 1.1% active;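 active = inhibition above the mean over all tested compounds plus 3 SD, cut at about 3.6% in these data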;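 note: higher inhibition means more luminescence from relief of DAX-1 repression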
Of the large screens only hits and unclear results are named; the others gave an inactive call.

COc1ccc(/C=C2\S/C(=N/S(=O)(=O)c3cccs3)NC2=O)cc1	none
CC(=O)c1ccccc1OCCOc1ncnc2sccc12	hgDAF12 agonist 11
O=C(C1CCN(S(=O)(=O)c2ccc3[nH]c(=O)oc3c2)CC1)N1CCCN(Cc2ccccc2)CC1	none (no result: DAX1 inh-1)
CCOC(=O)CC[C@@H]1CC[C@]2(CCCN(C(=O)c3ccno3)C2)O1	none (no result: DAX1 inh-1)
Cc1ccc2oc(=O)c(/C=C(\O)c3cccs3)nc2c1	DAX1 inh-1 5.6, hcDAF-12 act 5.6
COC(=O)c1ccc2nc(-c3ccc(Cl)cc3)c(Cc3ccccc3)n2c1	none (no result: DAX1 inh-1)
COc1ccc(C(=O)N[C@H]2CC[C@@]34CCCN3C(=O)CCC[C@H]4[C@H]2C)cc1	none (no result: DAX1 inh-1, DAX1 inh-2)
CCC(C)CNC(=O)c1cn(C(C)c2ccccc2)nn1 (centres undefined)	none (no result: DAX1 inh-1)
CCc1ccn2cc(-c3ccc4c(c3)OCO4)nc2c1	none (no result: DAX1 inh-1)
COC(c1ccccc1)c1nnc(CCC(=O)N(C)C(C2CC2)C2CC2)o1 (centres undefined)	DAX1 inh-1 5.2
FC(F)(F)c1cccc(Cn2ccc3ccc(-c4ccc5ccn(Cc6cccc(C(F)(F)F)c6)c5c4)cc32)c1	none (no result: DAX1 inh-1)
O=C(COc1ccccc1CNCc1ccccc1)Nc1ccccc1	hgDAF12 agonist 11
COc1ccc(-c2cc(C(=O)Nc3ccc(C(N)=O)cc3)c3ccccc3n2)cc1	hgDAF12 agonist 10.7
O=C(N1CCC(C(O)(c2ccccc2)c2ccccc2)CC1)n1ncc(C(O)(c2ccccc2)c2ccccc2)n1	none (no result: DAX1 inh-1, DAX1 inh-2)
COc1ccc(S(=O)(=O)N2CCCCC2)cc1NC(=O)c1[nH]c(C)c(C(C)=O)c1C	DAX1 inh-1 4.5, hcDAF-12 act 6.2, ssDAF12 agonist 0.9
CCOc1ccc(N2CC(C(=O)NCCc3ccccc3)CC2=O)cc1 (centres undefined)	none
O=C(Cn1nc(-c2ccccc2)ccc1=O)NCCc1ccccc1F	none (no result: DAX1 inh-1)
COc1ccc(-c2csc(Nc3ccccn3)n2)cc1OC	DAX1 inh-1 4.8, ssDAF12 agonist 0.9
COc1cccc(-n2c(O)c(C=NCc3ccccn3)c3ccccc3c2=O)c1	none
CC(=O)c1c(C)[nH]c(C(=O)Nc2ccc(Cl)cc2F)c1C	hgDAF12 agonist 11
COc1cccc(NC(=O)Nc2ccc(C)c(Cl)c2)c1	hgDAF12 agonist 13
Cn1c(N)c(-c2nc3cccnc3n2C)sc1=S	DAX1 inh-1 4.2
CC(C)C1=CC2C3C(C(C(C)C)=CC(=O)[C@@]3(C)O)C1C(=O)C2(C)O (some centres undefined)	none (no result: DAX1 inh-1)
CN[C@H]1C[C@H]2c3[nH]c4c(-c5cccc(C)c5)cccc4c3CCN2C(=O)[C@H]1[C@H](C)O	none (no result: DAX1 inh-1)
COC(=O)[C@]12C[C@H](CC(=O)NCc3ccc(C)o3)C(=O)N(Cc3ccc4c(c3)OCO4)C1=C[C@H](C(C)C)O[C@@H]2C1CC1	none (no result: DAX1 inh-1)
CC1=CC(C)(C)n2c(O)c(N=NC(N)=S)c3cccc1c32	none
CC1(C)CC(=O)C=C(Nc2ccccc2NC(=O)c2cc(Cl)ccc2F)C1	none (no result: DAX1 inh-1)
COc1ccc(OCc2cc(C(=O)NC3CCOCC3)no2)c2ccccc12	hcDAF-12 act 6.3
O=C(O)c1ccc(Cl)c(S(=O)(=O)NCc2ccco2)c1	none
Cc1ccnc(NC(=O)Nc2ccc3c(c2)OCO3)c1	hgDAF12 agonist 12.1
COc1ccc(C2N(c3ccc(C)cc3)CCN2c2ccc(C)cc2)cc1O	DAX1 inh-1 4.9
CC(=O)Nc1cc2c(cc1Br)-c1ccccc1C2	hcDAF-12 act 6.2, hgDAF12 agonist 11
COc1ccc(OC)c(NC(=O)/C=C/c2ccccc2[N+](=O)[O-])c1	none
COc1ccc2[nH]c(N=Nc3ccccc3C)c(O)c2c1	hcDAF-12 act 6.5
Cc1ccc(C)c(N(CC(=O)Nc2ccc(-c3nc4ccc(C)cc4s3)cc2)S(C)(=O)=O)c1	ssDAF12 agonist 1.6
Cc1ccccc1CN1CCCCC(NC(=O)c2c(F)cccc2F)C1=O (centres undefined)	none (no result: DAX1 inh-1)
CC(NC(=O)CCc1nnc(Cc2cccc(C(F)(F)F)c2)o1)C1CC1 (centres undefined)	hgDAF12 agonist 10
O=C(NC1CCCCC1)C(c1ccccc1F)n1c(=O)c(-c2ccco2)nc2ccccc21 (centres undefined)	none (no result: DAX1 inh-1)
Cn1c(=O)c2c(ncn2CC(=O)OCC(=O)Nc2cc(Cl)ccc2C#N)n(C)c1=O	hcDAF-12 act 6.0
CN(c1ccc(NC(=O)CCc2cn(Cc3ccc(Br)cc3)c3ccccc23)cc1)c1ccccn1	none (no result: DAX1 inh-1)
CC(=O)c1cccc(NC(=O)COC(=O)CCc2ccc(S(=O)(=O)N3CCOCC3)cc2)c1	DAX1 inh-1 4.3
CCCCCCCCN1C(=O)[C@@H](CC(=O)NCCCN2CCCC2=O)C[C@@]2(C(=O)OC)C1=C[C@H](C1CCCC1)O[C@@H]2C	none (no result: DAX1 inh-1)
CC1(c2nnnn2-c2ccc3c(c2)OCCO3)CSCC(=O)N1CCc1c[nH]c2ccccc12 (centres undefined)	none (no result: DAX1 inh-1)
Cc1cc(=O)n(CC(=O)O)c2ccccc12	none
Cn1nnnc1Sc1ncnc2scc(-c3cnc(N)nc3)c12	none (no result: DAX1 inh-1, DAX1 inh-2)
COc1ccc(S(=O)(=O)N2CCCc3nc(-c4ccc(Br)cc4)ccc32)cc1	none (no result: DAX1 inh-1)
O=C(c1cc(F)cc(F)c1)N1CCCC(c2nc(-c3cccs3)no2)C1 (centres undefined)	none (no result: DAX1 inh-1)
COc1ccc(-c2cn3cccc(C)c3n2)cc1Br	none
CC(C)[C@H](NC(=O)c1ccccc1)C(=O)N1CCC[C@H]1C(=O)NCc1ccccc1	none (no result: DAX1 inh-1)
C/C(=C\c1ccc(Cl)cc1)C(=O)c1c(C)cc(C)[nH]c1=O	DAX1 inh-1 4.5
Cc1ccccc1C(=O)N(C)[C@H]1C[C@H]2c3[nH]c4c(-c5ccccc5)cccc4c3CCN2C[C@H]1[C@H](C)O	none (no result: DAX1 inh-1)
O=c1c2ccccc2nnn1COc1cccc2ccccc12	ssDAF12 agonist 1.1
O=C(O)C(=Cc1ccc([N+](=O)[O-])cc1)c1ccccc1	none (no result: DAX1 inh-1)
COc1ccc2nc(-c3ccccn3)[nH]c2c1	hgDAF12 agonist 12
N=c1sccn1CC(=O)Nc1ccc(Cl)cc1[N+](=O)[O-]	DAX1 inh-1 4.4
CN(C)c1ccc(NC(=O)CN2CCc3ccccc3C2)cc1	hcDAF-12 act 5.7
CCOc1ccc(NC(=O)c2ccccc2O)cc1	hgDAF12 agonist 12.3
CC[C@]12CCCN3CCc4c(n(c5ccccc45)[C@@](O)(C(=O)OC)C1)[C@@H]32	DAX1 inh-1 5.0
O=C(O)c1ccnc(C(=O)O)c1	DAX1 inh-1 4.5
COC(=O)C1=C(C)NC(=S)NC1c1cccc(OC)c1 (centres undefined)	none (no result: DAX1 inh-1)
Cc1cc(C)cc(C(=O)OCCCN(C)C2CN(Cc3cn(Cc4ccccc4F)nn3)S(=O)(=O)C2)c1 (centres undefined)	none (no result: DAX1 inh-1)
CCCCN(C)c1nc(C)nc2c1nnn2Cc1ccccc1	none (no result: DAX1 inh-1)
CCN(C[C@H]1N[C@@](Cc2ccccc2)(C(=O)OC)[C@H]2C(=O)N(C)C(=O)[C@@H]12)C(=O)c1ccc(F)cc1	none
COCCCNCCOCCOc1ccc(C)cc1Br	hcDAF-12 act 5.7
COc1ccc(OCC(=O)N/N=C2\CCCc3ccccc32)cc1	ssDAF12 agonist 1.0
